A selection: hits, their analogues and other compounds. The true share with any hit is near 2.4%.
AmpC det inh – blocks E. coli AmpC beta-lactamase in presence of detergent; P00811; purified AmpC, nitrocefin hydrolysis with detergent; Potency, µM (series often up to 28.7 µM), for inactives: top-dose activity change, negative = inhibition; 0.09% of 71,000 active; AID 584; active = well fitted curve in the direction sought with a large enough effect; inconclusive = small, poorly fitted or top-dose-only effect; also: % is scaled to controls: 0 for no effect and ±100 for the full control effect
Target sequence (P00811 whole entry, looked up): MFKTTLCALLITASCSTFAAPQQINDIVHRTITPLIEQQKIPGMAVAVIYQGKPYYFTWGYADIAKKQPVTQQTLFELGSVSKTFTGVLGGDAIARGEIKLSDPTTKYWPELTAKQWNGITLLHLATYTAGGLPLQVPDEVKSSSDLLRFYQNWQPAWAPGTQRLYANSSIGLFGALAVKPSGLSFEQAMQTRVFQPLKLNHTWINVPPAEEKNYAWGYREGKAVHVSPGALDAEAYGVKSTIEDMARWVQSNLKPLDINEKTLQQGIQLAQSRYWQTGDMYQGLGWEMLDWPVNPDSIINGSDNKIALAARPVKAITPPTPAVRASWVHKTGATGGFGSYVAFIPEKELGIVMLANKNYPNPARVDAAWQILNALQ
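E. coli AmpC (5.3 nM) in 20 mM phosphate pH 7.0 with 0.01% Triton X-100, preincubated 15 min RT with compound; nitrocefin (2 uL of 800 uM stock) hydrolysis followed by 480 nm absorbance every 20 s over 4 min.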
Anthrax LT inh – inhibitors of anthrax lethal toxin internalization; 0.67% of 70,000 active; Cells, anthrax lethal toxin internalization, FRET ratio (460/530); AID 912; Potency, µM (doses to about 40 µM), for the others: at the highest dose activity change, negative = inhibition, usual class: inhibitors; also: % is scaled to controls: 0 for no effect and ±100 for the full control effect; nearly all actives have a fitted effect of over 50% in size
AmpC inh no det – AmpC beta-lactamase inhibition, detergent-free assay | AID 585 | 1.8% of 71,000 active | Potency, µM (series often up to 28.7 µM), inactives show at the highest dose activity change, negative = inhibition | P00811 | AmpC nitrocefin hydrolysis, absorbance 480 nm, no detergent; also: % of control where 0% means no effect
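Enzyme, pH 7.0 phosphate. Compound titrations were pre-incubated with AmpC for 15 min at room temperature before nitrocefin (stock 800 uM) addition; product formation was recorded at 480 nm every 20 s for 4 min.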
Prx2 Sm inh – blocks S. mansoni peroxiredoxin 2 enzymatic activity. S. mansoni Prx2 activity coupled to TGR/GSH (TGR is thioredoxin glutathione reductase), NADPH fluorescence loss, qHTS. Potency, µM. 0.07% of 65,000 active. AID 448
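Coupled assay in which S. mansoni TGR passes NADPH reducing equivalents via glutathione to Prx2, which reduces H2O2. Compounds were preincubated 15 min at room temperature with 25 nM TGR/50 nM Prx2 mix. Kinetic NADPH fluorescence loss (ex 365/em 450 nm) was monitored.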
Active calls of the source: *; ? = inconclusive; · = no result given; [ ] = dose if it differs, or a comment. Unless noted, calls follow the shape of the full dose curve. Potency is read from the fitted curve at half-maximal effect.

SMILES | AmpC det inh | Anthrax LT inh | AmpC inh no det | Prx2 Sm inh
Cc1ccc2c(c1)NC(=O)C(CC(=O)NCCCN1CCCCC1C)O2 (stereo unspecified) | 9.7% | -11.5% | 25.2% | >57
COC(=O)c1ccc(C(NC(=O)OCc2ccccc2)/C(=C/[C@@H](C)C(=O)NCc2ccccc2)c2cccnc2)cc1 (stereo partly specified) | 14.4% | 12.6% | 91.0% | ·
Cn1cccc1Cc1nnc(SCC(=O)N2CCOCC2)n1-c1ccc(F)cc1 | 14.4% | 0.3% | 3.98µM*[single pt active] | >57
Cc1noc(C)c1S(=O)(=O)N(CC(=O)N1CCn2c1nc1ccccc12)c1ccc(C(C)C)cc1 | 10.1% | ? | 3.98µM*[single pt active] | >57
Cc1nn(-c2nc3ccccc3s2)c(N)c1-c1ccccc1 | 0.4% | 12.6µM* | -12.0% | >57
C[C@H](N)c1cccc(Cl)c1Cl | -3.8% | -3.9% | 2.8% | >57
CCC(C)NC(=O)CCS(=O)(=O)c1ccc2c(c1)n(C)c(=O)c(=O)n2C (stereo unspecified) | 12.8% | -7.7% | 3.98µM*[single pt active] | >57
COCCn1c(=O)c(-c2ccc(Cl)cc2)nc2cnc(Oc3cccc(Cl)c3)nc21 | -0.1% | -12.5% | -2.4% | >57
CCCC/C=C/C(NC(=O)c1ccc(C(F)(F)F)cc1)c1ccccc1 (stereo unspecified) | 1.8% | -29.7% | 15.8µM*[single pt active] | >57
NC(N)=N/N=C(\c1ccc(Cl)cc1)C1CC1 | -0.4%[5.75 µM] | ? | -1.9%[5.75 µM] | >57
CN1CCN([C@@H](c2ccccc2)c2ccc(Cl)cc2)CC1 | -5.4%[12.8 µM] | ? | 25.8%[12.8 µM] | >57
CCn1c(=O)c2cc(C(=O)N3CCCC3)sc2c2ccccc21 | 14.2% | -10.1% | 3.98µM*[single pt active] | >57
COc1ccccc1S(=O)(=O)Cc1ccc(C(=O)NC2CCCCC2)o1 | -1.0% | -8.9% | 11.7% | >57
CCNc1ncc2nc(-c3ccc(OC)cc3)c(=O)n(Cc3cccc(OC)c3)c2n1 | -0.6% | ? | 10.5% | >57
CCOc1cc(C2CC(=O)N3CN(C4CCCCC4)CSC3=C2C#N)ccc1O (stereo unspecified) | 12.5% | -7.3% | 2.51µM* | >57
CCN(CC)CCNC(=O)c1cn(CC)c2ccc(S(=O)(=O)N(C)C)cc2c1=O | 13.1% | -4.7% | 3.16µM*[single pt active] | >57
Cc1ccc2c(c1)NC(=O)C(CC(=O)NC1CCCCC1C)O2 (stereo unspecified) | 13.2% | -5.4% | 3.98µM*[single pt active] | >57
CCCCN(CC)S(=O)(=O)c1ccc(C(=O)Nc2nnc(-c3ccccc3Cl)o2)cc1 | -1.0% | 11.1% | 6.31µM* | >57
CCn1c(=O)c2cc(C(=O)N3CCOCC3)sc2c2ccccc21 | 13.7% | -16.5% | 3.98µM*[single pt active] | >57
CN(C)C[C@H]1CCC2=C(C1=O)C(c1ccc(Cl)c(Cl)c1)C1=C(CC[C@H](CN(C)C)C1=O)O2 | -3.2%[5.75 µM] | 14.5%[8 µM] | 11.2%[5.75 µM] | >57
C=CCOC(=O)C1=C(C)Nc2nnnn2C1c1cc(OC)ccc1OC (stereo unspecified) | -4.9% | 7.1% | 13.7% | >57
CN(C)CCCO[C@H]1[C@H]([C@H](O)CO)O[C@H]2OC(C)(C)O[C@@H]21 | -0.7% | 1.8% | -3.7% | >57
CN[C@H]1CC[C@@H](c2ccc(Cl)c(Cl)c2)c2ccccc21 | · | 10µM* | · | ·
CCCC1(CCC)C(=O)NC(=NCc2ccccc2)NC1=O | 0.5% | 12.6µM* | -9.9% | >57
Nc1ccc2cc3ccccc3cc2c1 | 12.5% | ? | 2.51µM* | ·
SMILES | AmpC det inh | Anthrax LT inh | AmpC inh no det | Prx2 Sm inh
O=C(CSc1nnc(-c2cccnc2)n1Cc1ccco1)N1c2ccccc2Sc2ccccc21 | 1.5% | 15.8µM* | 140.7% | >57
N#Cc1cccc(-c2nc(NCc3cccnc3)c3ccccc3n2)c1 | 10µM* | ? | 0.631µM* | >57
Cc1cc(C)cc(N(CC(=O)N2CCN(Cc3ccccc3)CC2)S(=O)(=O)c2c(C)noc2C)c1 | 10.9% | -1.4% | 3.98µM*[single pt active] | >57
Cc1cc(C(=O)CSc2nnc(-c3cccc(F)c3)n2N)c(C)n1Cc1ccc2c(c1)OCO2 | 9.5% | -14.4% | 15.8µM*[single pt active] | >57
COc1ccc(S(=O)(=O)n2nc(OC(=O)c3ccc(C)cc3)cc2N)cc1 | -2.0% | -12.4% | 12.6µM* | >57
CC(C)(C)NC(=O)C(Cc1ccccc1)NS(=O)(=O)c1ccc2c(c1)CCC(=O)N2 (stereo unspecified) | 13.5% | 6.1% | -5.8% | >57
Cc1cc(NC(=O)CSc2nc(-c3ccc(F)cc3)cs2)no1 | -2.5% | -1.9% | -13.1% | >57
Cn1c(=O)c2cc(S(=O)(=O)NC(Cc3ccccc3)C(=O)NCc3ccco3)ccc2n(C)c1=O (stereo unspecified) | 10.1% | -3.6% | 3.98µM*[single pt active] | >57
O=[N+]([O-])c1ccc(Cl)cc1Cl | 9.5% | 1.5% | -2.7% | ·
CC(=O)OC1c2ccccc2C(=O)N1Cc1ccccc1Cl (stereo unspecified) | 9.4% | -5.2% | 3.98µM*[single pt active] | >57
COc1ccc(N2CCN(CCCNC(=O)C3CCCN(S(=O)(=O)c4cnc[nH]4)C3)CC2)cc1 (stereo unspecified) | 12.0% | ? | 3.98µM*[single pt active] | >57
O=C(Nc1ccccc1)C1=C(O)CC(c2ccco2)CC1=Nc1ccccc1 (stereo unspecified) | 21.0% | -1.9% | 7.94µM* | >57
COc1ccccc1CNC(=O)C1CCC(CNc2c(N3CCOCC3)c(=O)c2=O)CC1 (stereo unspecified) | 11.6% | ? | 27.8% | >57
COc1ccc(-n2nnnc2S(=O)(=O)CC(=O)N2CCCCC2)cc1 | 8.1% | 3.16µM* | 10.7% | ?
Cc1cc(C)n(-c2nc3ccccc3nc2N2CCN(S(=O)(=O)c3ccc(F)c(C)c3)CC2)n1 | -2.1% | 15.2% | 71.8% | >57
COc1ccc(NC(=O)c2cc(CC(C)C)on2)cc1OC | 12.1% | -5.2% | 3.98µM*[single pt active] | >57
Cc1ccc(C(=O)CC(C(=O)O)n2cccn2)cc1 (stereo unspecified) | 0.2% | 7.9% | -6.3% | >57
COc1ccc(NC(=O)CC2Oc3ccc(C)cc3NC2=O)cc1 (stereo unspecified) | 11.4% | -0.2% | 3.98µM*[single pt active] | >57
O=C(CC1Oc2ccccc2NC1=O)NC1CC1 (stereo unspecified) | 11.1% | -0.4% | 0.6% | >57
CCN(CC)CCNC(=O)c1cn(C)c2ccc(S(=O)(=O)N(C)C3CCCCC3)cc2c1=O | 11.8% | 3.98µM* | 3.98µM*[single pt active] | >57
O=C(Nc1cnc2ccccc2c1)c1cccnc1 | 10.4% | -5.7% | 3.98µM*[single pt active] | >57
CC1CCN(Cc2ccc(NC(=O)CC3Oc4ccccc4NC3=O)cc2)CC1 (stereo unspecified) | 11.9% | -5.5% | 3.98µM*[single pt active] | >57
CC(C)CO/N=C1/[C@H]2O[C@@H]2[C@@H](O)[C@H]2[C@H]1CCn1c(=O)n(-c3ccccc3)c(=O)n12 | · | -9.5%[8 µM] | · | ·
Cn1c(=O)c2nc(-c3ccc(Cl)cc3Cl)oc2c2ccccc21 | 13.0% | -19.1% | 2.51µM* | >57
CCC(=O)OCN1C(=O)C=CC1=O | 5.3%[5.75 µM] | 11.9%[8 µM] | 1.7%[5.75 µM] | >57
O=C(Cn1ncc2c(=O)oc3ccccc3c21)N1CCCN(Cc2ccccc2F)C1 | 24.0% | -13.2% | 3.98µM*[single pt active] | >57
COc1cccc(-c2nc(NCc3cccnc3)c3ccccc3n2)c1 | 12.6µM* | -20.4% | ? | >57
